Laboratory results reported in the supplement of paper PMC11732987, “Enantioselective OTUD7B fragment discovery through chemoproteomics screening and high-throughput optimisation” (Communications Chemistry, 2025).

Tests used:
Assay in all cases: log2 ratio of Biotin-Ahx-Ub-VS probe labelling (fragment/DMSO); higher = less target engagement (more negative = stronger competition), active = hit call of the paper (q ≤ 0.05, log2 ratio ≤ -1)
Settings in all cases: compound concentration: 200 uM; treatment time: 3 h
[1] = molecular target: T1, USP19 (UniProt O94966)
T1 sequence (whole entry): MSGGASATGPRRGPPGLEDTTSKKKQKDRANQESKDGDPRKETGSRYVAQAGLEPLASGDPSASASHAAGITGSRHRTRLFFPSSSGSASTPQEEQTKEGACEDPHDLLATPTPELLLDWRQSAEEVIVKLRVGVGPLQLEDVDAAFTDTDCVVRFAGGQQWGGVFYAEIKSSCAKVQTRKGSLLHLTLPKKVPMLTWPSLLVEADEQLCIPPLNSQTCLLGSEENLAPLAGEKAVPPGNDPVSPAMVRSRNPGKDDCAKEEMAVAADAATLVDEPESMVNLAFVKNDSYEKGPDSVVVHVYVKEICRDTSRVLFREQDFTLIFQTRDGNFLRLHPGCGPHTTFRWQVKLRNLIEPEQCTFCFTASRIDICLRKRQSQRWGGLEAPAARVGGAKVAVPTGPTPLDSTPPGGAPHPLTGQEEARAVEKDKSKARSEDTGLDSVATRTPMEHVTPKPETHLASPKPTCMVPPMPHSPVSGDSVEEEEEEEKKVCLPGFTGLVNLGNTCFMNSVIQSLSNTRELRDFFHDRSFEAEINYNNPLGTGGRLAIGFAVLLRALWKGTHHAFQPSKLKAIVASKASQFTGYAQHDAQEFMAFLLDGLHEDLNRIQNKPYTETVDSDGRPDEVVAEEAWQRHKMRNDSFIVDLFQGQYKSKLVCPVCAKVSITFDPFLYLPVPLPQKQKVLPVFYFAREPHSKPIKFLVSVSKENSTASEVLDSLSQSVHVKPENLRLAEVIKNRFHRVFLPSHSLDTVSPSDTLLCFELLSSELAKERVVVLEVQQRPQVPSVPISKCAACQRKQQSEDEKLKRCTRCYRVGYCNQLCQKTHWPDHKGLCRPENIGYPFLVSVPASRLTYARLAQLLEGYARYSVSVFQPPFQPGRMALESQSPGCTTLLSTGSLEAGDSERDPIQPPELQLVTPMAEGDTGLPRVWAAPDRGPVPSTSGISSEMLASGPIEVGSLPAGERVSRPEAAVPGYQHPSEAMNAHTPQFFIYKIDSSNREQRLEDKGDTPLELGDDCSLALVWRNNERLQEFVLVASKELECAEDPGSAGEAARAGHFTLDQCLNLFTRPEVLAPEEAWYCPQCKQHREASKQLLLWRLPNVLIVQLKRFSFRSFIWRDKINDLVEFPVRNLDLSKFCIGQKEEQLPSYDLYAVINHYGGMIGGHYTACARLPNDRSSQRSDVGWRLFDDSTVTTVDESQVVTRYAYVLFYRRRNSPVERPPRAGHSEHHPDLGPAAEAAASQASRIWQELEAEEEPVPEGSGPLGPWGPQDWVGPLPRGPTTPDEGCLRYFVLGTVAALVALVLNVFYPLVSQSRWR
Procedure, shortened: (§1)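 Fragment (200 µM) or vehicle was incubated for 3 h with triplicate HEK293T lysate samples of 495 µg, which were then treated with Biotin-Ahx-Ub-VS at 0.5 µM final for 1 h. Labelled DUBs were enriched on NeutrAvidin, digested with LysC and trypsin, and analysed by diaPASEF LC-MS/MS. Values are average log2 fragment/vehicle ratios from an unpaired t-test on global-median-normalised Spectronaut label-free quantities, using proteins with ≥2 unique peptides.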

[2] = molecular target: USP24 (UniProt Q9UPU5)
Procedure, shortened: as §1

[3] = molecular target: T2, USP25 (UniProt Q9UHP3)
T2 sequence (whole entry): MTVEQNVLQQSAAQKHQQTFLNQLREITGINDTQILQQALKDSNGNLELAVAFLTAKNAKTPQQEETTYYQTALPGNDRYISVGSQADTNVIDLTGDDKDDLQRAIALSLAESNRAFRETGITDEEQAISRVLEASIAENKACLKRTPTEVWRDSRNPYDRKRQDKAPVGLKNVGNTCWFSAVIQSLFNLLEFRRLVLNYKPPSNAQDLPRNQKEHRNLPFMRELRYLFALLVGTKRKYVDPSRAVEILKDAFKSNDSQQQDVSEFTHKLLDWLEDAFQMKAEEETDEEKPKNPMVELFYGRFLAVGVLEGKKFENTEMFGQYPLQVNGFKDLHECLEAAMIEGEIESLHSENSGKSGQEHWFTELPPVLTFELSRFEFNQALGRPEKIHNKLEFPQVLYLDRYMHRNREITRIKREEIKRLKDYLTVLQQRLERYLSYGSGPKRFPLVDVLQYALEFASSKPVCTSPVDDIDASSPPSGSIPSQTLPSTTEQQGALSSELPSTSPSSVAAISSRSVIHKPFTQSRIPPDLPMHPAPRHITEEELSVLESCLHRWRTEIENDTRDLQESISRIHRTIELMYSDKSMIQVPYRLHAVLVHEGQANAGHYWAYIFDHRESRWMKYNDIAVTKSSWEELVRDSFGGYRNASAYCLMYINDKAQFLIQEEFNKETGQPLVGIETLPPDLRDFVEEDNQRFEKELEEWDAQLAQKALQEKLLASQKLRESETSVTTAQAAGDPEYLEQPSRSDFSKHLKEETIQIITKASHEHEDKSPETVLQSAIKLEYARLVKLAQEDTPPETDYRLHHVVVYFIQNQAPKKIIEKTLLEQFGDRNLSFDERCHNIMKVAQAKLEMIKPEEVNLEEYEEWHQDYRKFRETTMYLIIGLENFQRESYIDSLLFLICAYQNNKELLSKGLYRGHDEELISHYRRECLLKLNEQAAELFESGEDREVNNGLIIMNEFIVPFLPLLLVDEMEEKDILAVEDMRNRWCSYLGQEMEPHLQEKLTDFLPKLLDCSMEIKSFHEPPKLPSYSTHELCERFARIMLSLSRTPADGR
Procedure, shortened: as §1

[4] = molecular target: T3, USP28 (UniProt Q96RU2)
T3 sequence (whole entry): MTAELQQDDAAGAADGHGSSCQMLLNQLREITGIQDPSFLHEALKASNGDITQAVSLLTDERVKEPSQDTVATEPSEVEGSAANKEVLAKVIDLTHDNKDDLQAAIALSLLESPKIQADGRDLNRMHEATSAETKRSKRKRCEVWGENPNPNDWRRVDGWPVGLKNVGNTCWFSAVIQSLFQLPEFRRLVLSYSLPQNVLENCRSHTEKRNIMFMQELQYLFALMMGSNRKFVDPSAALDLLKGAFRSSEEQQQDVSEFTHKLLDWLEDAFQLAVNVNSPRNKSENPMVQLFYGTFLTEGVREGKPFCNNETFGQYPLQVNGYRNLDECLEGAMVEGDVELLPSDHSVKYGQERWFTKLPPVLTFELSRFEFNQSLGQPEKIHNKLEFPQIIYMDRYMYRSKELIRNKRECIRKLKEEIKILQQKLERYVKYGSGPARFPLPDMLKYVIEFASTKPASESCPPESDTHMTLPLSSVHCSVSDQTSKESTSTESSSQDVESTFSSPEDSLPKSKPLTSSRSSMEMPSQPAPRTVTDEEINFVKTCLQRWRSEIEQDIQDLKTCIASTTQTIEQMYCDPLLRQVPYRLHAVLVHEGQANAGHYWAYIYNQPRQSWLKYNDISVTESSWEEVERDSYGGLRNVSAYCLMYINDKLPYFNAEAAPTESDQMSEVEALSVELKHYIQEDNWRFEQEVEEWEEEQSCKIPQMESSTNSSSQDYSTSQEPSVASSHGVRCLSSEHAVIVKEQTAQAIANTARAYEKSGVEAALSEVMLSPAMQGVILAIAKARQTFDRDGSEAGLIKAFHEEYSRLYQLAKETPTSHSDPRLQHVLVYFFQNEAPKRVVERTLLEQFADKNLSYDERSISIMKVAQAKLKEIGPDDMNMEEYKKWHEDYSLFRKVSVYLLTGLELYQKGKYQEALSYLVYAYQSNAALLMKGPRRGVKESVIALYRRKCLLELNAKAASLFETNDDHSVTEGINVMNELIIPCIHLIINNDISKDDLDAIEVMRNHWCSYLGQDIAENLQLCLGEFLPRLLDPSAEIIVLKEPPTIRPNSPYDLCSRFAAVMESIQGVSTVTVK
Procedure, shortened: as §1

Measured: log2 ratio of Biotin-Ahx-Ub-VS probe labelling

Sequence of USP24 (Q9UPU5 whole entry): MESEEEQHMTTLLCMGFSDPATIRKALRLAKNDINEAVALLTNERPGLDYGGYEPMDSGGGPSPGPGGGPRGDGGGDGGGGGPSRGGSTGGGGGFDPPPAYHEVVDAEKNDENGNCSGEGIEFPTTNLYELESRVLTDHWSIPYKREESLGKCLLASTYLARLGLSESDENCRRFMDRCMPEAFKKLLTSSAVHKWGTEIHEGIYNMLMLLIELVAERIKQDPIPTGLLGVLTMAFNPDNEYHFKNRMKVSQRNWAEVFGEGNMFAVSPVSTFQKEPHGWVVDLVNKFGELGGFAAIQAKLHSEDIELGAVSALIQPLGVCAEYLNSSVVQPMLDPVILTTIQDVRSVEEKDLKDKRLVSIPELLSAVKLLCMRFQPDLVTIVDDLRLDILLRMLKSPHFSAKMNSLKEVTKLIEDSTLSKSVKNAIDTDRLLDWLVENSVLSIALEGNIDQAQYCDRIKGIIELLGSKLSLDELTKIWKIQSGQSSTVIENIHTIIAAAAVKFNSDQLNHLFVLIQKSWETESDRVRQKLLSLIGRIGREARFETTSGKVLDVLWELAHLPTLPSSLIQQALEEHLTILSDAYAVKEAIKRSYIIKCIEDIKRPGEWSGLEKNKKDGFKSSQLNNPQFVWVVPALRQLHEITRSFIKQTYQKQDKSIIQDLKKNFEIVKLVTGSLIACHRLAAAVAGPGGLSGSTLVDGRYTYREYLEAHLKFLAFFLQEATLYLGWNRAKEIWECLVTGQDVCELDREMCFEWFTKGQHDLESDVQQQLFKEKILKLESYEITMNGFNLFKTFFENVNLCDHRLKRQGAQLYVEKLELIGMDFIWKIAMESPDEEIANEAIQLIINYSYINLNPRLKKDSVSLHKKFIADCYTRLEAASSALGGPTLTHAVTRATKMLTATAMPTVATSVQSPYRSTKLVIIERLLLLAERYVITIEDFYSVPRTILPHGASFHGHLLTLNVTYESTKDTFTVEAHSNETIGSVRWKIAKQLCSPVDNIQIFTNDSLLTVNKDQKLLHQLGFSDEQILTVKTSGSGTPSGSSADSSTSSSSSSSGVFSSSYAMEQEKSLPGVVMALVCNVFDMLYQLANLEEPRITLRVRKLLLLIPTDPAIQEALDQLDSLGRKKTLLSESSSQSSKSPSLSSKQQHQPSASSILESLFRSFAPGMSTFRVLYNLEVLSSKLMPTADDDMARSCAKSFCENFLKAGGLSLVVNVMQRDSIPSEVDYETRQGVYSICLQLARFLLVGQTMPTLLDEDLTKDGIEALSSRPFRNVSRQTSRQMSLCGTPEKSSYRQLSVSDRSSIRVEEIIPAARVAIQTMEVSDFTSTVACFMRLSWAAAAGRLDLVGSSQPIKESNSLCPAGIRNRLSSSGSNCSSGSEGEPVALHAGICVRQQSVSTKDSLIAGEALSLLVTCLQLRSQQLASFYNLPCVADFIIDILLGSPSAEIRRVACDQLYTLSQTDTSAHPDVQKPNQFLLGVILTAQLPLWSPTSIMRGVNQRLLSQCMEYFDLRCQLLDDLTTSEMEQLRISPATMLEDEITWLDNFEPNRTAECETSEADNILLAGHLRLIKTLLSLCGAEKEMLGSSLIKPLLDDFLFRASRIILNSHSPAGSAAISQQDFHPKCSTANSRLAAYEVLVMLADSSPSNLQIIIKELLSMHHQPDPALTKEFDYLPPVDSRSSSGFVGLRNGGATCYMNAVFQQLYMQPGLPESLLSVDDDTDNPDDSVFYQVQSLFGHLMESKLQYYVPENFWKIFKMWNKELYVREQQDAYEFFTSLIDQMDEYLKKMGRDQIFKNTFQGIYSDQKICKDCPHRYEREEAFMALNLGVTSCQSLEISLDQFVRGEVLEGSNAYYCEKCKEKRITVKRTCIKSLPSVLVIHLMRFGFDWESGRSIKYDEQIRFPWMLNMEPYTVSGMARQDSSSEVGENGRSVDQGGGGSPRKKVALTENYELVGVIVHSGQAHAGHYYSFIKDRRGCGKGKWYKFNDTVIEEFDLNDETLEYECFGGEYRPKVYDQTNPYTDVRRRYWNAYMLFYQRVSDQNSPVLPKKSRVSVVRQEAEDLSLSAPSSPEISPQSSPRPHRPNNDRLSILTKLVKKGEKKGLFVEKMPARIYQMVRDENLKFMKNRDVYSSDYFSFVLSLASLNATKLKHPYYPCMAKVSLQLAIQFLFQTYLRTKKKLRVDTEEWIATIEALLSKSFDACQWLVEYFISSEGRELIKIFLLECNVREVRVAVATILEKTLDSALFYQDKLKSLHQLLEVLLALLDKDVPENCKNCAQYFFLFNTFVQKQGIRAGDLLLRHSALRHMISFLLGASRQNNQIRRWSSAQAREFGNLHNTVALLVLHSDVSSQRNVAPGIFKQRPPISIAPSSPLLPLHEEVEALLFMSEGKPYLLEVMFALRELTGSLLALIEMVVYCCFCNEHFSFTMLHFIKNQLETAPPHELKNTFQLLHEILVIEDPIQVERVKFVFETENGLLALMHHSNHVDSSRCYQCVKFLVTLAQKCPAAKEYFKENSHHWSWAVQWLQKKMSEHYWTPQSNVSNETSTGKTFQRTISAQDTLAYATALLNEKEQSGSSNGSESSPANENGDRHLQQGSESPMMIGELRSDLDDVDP

CN(C)C(=O)c1ccc(CNC(=O)CCl)cc1
inactive: [1] 0.123 | [2] 0.117 | [3] -0.513 | [4] -0.359
